# An excerpt weighted towards active compounds, which were near 2.5% of everything screened.
# CHT block = inhibitors of human choline transporter CHT; High affinity choline transporter 1 (Homo sapiens), Q9GZV3; CHT-expressing cells, membrane potential dye, choline response; active compounds read low; B-score at 10 µM; 310,000 tested, 0.86% active;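 active = B-score over 3 SD under the library average, and starting fluorescence ratio not unusually high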;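 also: choline stimulus applied at its EC90 after an EC20 pre-addition; B-score computed on integrated fluorescence ratio after choline addition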
# Target sequence (Q9GZV3 whole entry, looked up): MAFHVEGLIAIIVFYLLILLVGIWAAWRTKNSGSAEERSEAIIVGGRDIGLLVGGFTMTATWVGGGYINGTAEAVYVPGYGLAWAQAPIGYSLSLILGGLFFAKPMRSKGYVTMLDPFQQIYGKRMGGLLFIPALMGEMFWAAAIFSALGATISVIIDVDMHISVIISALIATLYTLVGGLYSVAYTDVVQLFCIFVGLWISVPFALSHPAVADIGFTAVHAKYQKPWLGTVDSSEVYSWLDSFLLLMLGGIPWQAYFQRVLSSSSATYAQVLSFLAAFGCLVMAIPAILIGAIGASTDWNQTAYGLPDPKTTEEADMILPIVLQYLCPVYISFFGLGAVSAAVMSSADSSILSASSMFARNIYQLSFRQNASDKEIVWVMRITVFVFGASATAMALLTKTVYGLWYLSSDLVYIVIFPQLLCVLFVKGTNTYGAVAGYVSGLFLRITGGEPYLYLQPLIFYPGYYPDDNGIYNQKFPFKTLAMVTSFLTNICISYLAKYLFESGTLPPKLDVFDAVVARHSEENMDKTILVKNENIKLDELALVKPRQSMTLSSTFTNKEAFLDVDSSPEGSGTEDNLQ
# CHT allo act = CHT positive allosteric modulators, primary screen, cell-based, membrane potential dye, choline EC20; CHT-expressing cells; active compounds read high; LV-AA mutant CHT in HEK293 cells; B-score at 10 µM; 310,000 tested, 0.49% active;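 active = initial fluorescence not abnormally high and integrated response B-score, plate-corrected, over 3 SD above library mean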
# TMEM16A act = TMEM16A chloride channel activators or potentiators, primary screen, cell-based, HTS; HEK293 TMEM16A/YFP-H148Q/I152L, iodide quench fluorescence; active compounds read low; Anoctamin-1 (Mus musculus), Q8BHY3; B-score at 10 µM; 340,000 tested, 0.3% active;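 active = fluorescence-ratio B-score plate-corrected deviation score at least 3 library SD below zero, with starting fluorescence score within 5 deviations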;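 also: channel opened by trigger with iodide after compound preincubation; score built on the fluorescence ratio of max minus min over baseline; more negative score means more quench and so TMEM16A activation or potentiation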
# TMEM16A inh = TMEM16A chloride channel inhibitors, primary screen, cell-based, HTS | AID 588511, 2011 | normalized B-score (activity score, 25-100; higher = stronger inhibition) at 10 µM | HEK293 TMEM16A/YFP iodide influx fluorescence, ionomycin | Anoctamin-1 (Mus musculus), Q8BHY3 | 310,000 tested, 1.2% active;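 active = ratio plate-corrected score three or more library SD toward inhibition, starting fluorescence score within five deviations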;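 also: score derived from kinetic fluorescence span divided by baseline fluorescence per well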
# PKA-R2B activ = activators of PKA-R2B holoenzyme, primary screen, biochemical, fluorescence polarization, Cy5-IP20, human; PKA-R2B holoenzyme dissociation; R2B truncated from residue 108, S112A mutant; 0% DMSO only, 100% 113 µM cGMP; activation, % at 11.4 µM; 340,000 tested, 0.079% active; AID 504700, 2011;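 active = activation above a cutoff set at the mean over all compounds plus 3 SD, cut at about 18% in these data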;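 also: higher means more holoenzyme dissociation and a rise in polarization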
# PKA-R1A act = activators of PKA-R1A holoenzyme, primary screen, biochemical, fluorescence polarization, Cy5-IP20, bovine R1A, mouse PKAc. cAMP-dependent protein kinase type I-alpha regulatory subunit (Bos taurus) + …. PKA-R1A dissociation; scaled: DMSO 0%, 113 µM cGMP 100%. activation, % at 11.4 µM. 340,000 tested, 0.083% active. AID 504707, 2011;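 active = percent activation above the mean of all tested compounds plus 3 SD, cut at about 19% in these data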;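 also: higher means more PKAc released from R1A so a rise in polarization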
# R2B FP artifact = fluorescence polarization artefacts, biochemical, artefact control for PKA-R2B activator project; shares compounds with PKA-R2B activ; FP artifact counterscreen; activation, % at 11.4 µM; 270 tested, 6% active; in the data active = activation above about 20%;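 also: Cy5 labelled IP20 peptide probe with compound but no PKA protein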
# PKA-R2B confirm = activators of PKA-R2B holoenzyme, confirmation, biochemical, fluorescence polarization, human | shares compounds with PKA-R2B activ | activation, % at 11.4 µM | AID 504797, 2011 | 270 tested, 9% active | PKA-R2B complex, activation; in the data active = activation above about 19%
# Numbers stand for hits; - = inactive; . = not tested or not shown.
SMILES,CHT block,CHT allo act,TMEM16A act,TMEM16A inh,PKA-R2B activ,PKA-R1A act,R2B FP artifact,PKA-R2B confirm
Cc1ccccc1CC(=O)c1ccc(O)c(C)c1O,-,-,-,-,-,-,.,.
COc1ccc(CCNC(=O)c2cccc(NC(=O)CC3SC(N4CCCCC4)=NC3=O)c2)cc1OC (configuration not stated),-,-,-,-,-,-,.,.
CC1CCN(S(=O)(=O)c2cn(CC(=O)Nc3ccc(C#N)cc3)cn2)CC1,-,-,-,-,-,-,.,.
Cn1c(/C(C#N)=C(\O)c2ccc(S(=O)(=O)N3CCCCC3)cc2)nc2ccccc21,-,-,-,-,19,-,-,-
Cc1ccccc1NC(=O)C(C)OC(=O)C1CCCO1 (configuration not stated),.,.,.,.,-,-,.,.
Cc1ccc(C(=O)N2CCN(c3ccc(C(F)(F)F)cn3)CC2)cc1,-,-,-,-,20,-,-,-
OC(CCCN1CCC(O)(c2ccc(Cl)cc2)CC1)c1ccc(F)cc1 (configuration not stated),-,-,-,-,19,-,-,-
Cc1onc(-c2ccccc2Cl)c1C(=O)NCc1cccnc1,-,-,-,-,20,-,-,-
CCOc1ccc(Oc2ccc(S(=O)(=O)N3CCOCC3)cc2N)cc1,-,-,-,-,-,-,.,.
Cc1ccc(C(=O)CSc2ncn[nH]2)cc1,-,-,-,-,-,-,.,.
Cc1ccccc1NC(=O)CCS(=O)(=O)c1ccc(Br)s1,-,-,-,-,19,-,-,-
O=C1Nc2ccccc2/C1=C/c1cnc(-c2ccccc2)[nH]1,-,-,-,-,19,-,-,-
N#Cc1cc([N+](=O)[O-])ccc1NC(=O)COC(=O)C1CCC(=O)N1 (configuration not stated),.,.,-,.,20,-,-,-
Cc1ccc(C(=O)NC2CCCCCCC2)c(Cl)c1,-,-,-,-,-,-,.,.
CC(=O)Nc1ccc(Cc2nc3c([nH]2)c(=O)n(C)c(=O)n3C)cc1,-,-,.,-,.,.,.,.
CC(C)C1C(=O)N(Cc2cn(CCC3OCCCO3)nn2)CCS(=O)(=O)N1Cc1ccc(-c2ccc(Cl)c(Cl)c2)cc1 (configuration not stated),.,.,.,.,-,-,.,.
COC(=O)[C@]1(C)N[C@H](c2ccc(-c3cccc(Cl)c3)cc2)[C@@H]2C(=O)N(C)C(=O)[C@@H]21,.,.,-,.,-,-,.,.
Cc1ccc(C(=O)Nc2ccccc2C(=O)N2CCOCC2)cc1[N+](=O)[O-],-,-,-,-,20,-,-,-
CN(C)CCCn1cnc2c(c1=N)C(c1ccccc1)c1ccc3ccccc3c1O2 (configuration not stated),-,-,-,-,22,-,-,-
Cc1ccccc1NS(=O)(=O)c1cc(S(C)(=O)=O)ccc1C,-,-,-,-,19,-,-,-
CC(C)Cn1c(=O)c(C(=O)NCc2ccccn2)c(O)c2ccccc21,-,-,-,-,21,-,-,-
Cc1ccc(S(=O)(=O)NNC(=O)C2CC=CCC2C(=O)O)cc1 (configuration not stated),-,-,-,-,21,-,-,-
CCN(CC)CCNC(=O)c1ccc(NC2=NC3CS(=O)(=O)CC3S2)cc1 (configuration not stated),-,-,-,-,19,-,-,-
CCOC(=O)C1CCN(C(=O)c2cc(COc3ccc(F)cc3F)on2)CC1,-,-,-,-,20,-,-,-
Cc1cc(C)cc(OCC(=O)N2N=C(c3cccnc3)CC2(O)C(F)(F)F)c1 (configuration not stated),-,-,-,-,-,-,.,.
SMILES,CHT block,CHT allo act,TMEM16A act,TMEM16A inh,PKA-R2B activ,PKA-R1A act,R2B FP artifact,PKA-R2B confirm
COc1ccc(OC)c(-c2nnc3n2N=C(c2ccc(OC)c(OC4CCOC4)c2)CS3)c1 (configuration not stated),.,.,-,.,19,-,-,-
Cc1ccc2c(c1)C(c1ccccc1)N(C(=O)c1ccccc1[N+](=O)[O-])CC(=O)N2 (configuration not stated),-,-,-,-,-,-,.,.
COc1cc(SC)ccc1C(=O)OCC(=O)N1CCN(C(C)=O)CC1,-,-,-,-,-,-,.,.
O=C(OCC(=O)N1CCN(c2ccccc2)CC1)c1ccc(O)cc1O,-,-,-,-,-,-,.,.
CNc1nc(SCC(=O)Nc2ccc(Cl)c(Cl)c2)nc(N2CCOCC2)n1,-,-,-,-,-,-,.,.
COc1ccc(NC(=O)Nc2ccc3c(c2)C(=O)N([C@H](C)CO)C[C@H](C)[C@@H](CN(C)C(=O)Nc2ccc(C(F)(F)F)cc2)O3)cc1,.,.,-,.,19,-,-,-
C=CCNc1nc2c(c(=O)[nH]c(=O)n2C)n1Cc1cccc(C)c1,.,.,-,.,22,-,-,-
CC(C)Oc1ccc(S(=O)(=O)N2CCCCC2)cc1NC(=O)CC1OC(=O)c2ccccc21 (configuration not stated),-,-,-,-,20,-,-,-
CN(C)S(=O)(=O)c1cccc(C(=O)NC2CCCc3ccccc32)c1 (configuration not stated),-,-,-,-,-,-,.,.
C#CCOCCOCCOCCNc1nc(N2CCN(C(=O)CCCCCCCCCCNC(=O)[C@H]([C@@H](C)CC)n3cc(CCCCCN)nn3)CC2)nc(N2CCN(C(=O)CCCCCCCCCCNC(=O)[C@@H]([C@H](C)CC)n3cc(CCCCCN)nn3)CC2)n1,-,-,.,-,.,.,.,.
CCn1c(SCC(=O)NCCc2ccc(Cl)cc2)nnc1-c1cccs1,-,-,-,-,19,-,-,-
COc1ccccc1NC(=O)C1CCN(C(=O)C2CC(=O)N(c3ccc(C)cc3)C2)CC1 (configuration not stated),-,-,-,-,20,-,-,-
O=C(NC1CC1)c1ccc(F)cc1Cl,-,-,-,-,23,-,-,-
COc1ccccc1OCC(=O)NNC(=O)c1ccc2c(=O)n3c(nc2c1)CCC3,-,-,-,-,-,-,.,.
COCCNC(=O)c1cc(-c2ccc3c(c2)OCO3)on1,-,-,-,-,18,-,-,-
Fc1ccccc1CSc1nnc2ccc(-c3ccncc3)nn12,-,-,-,-,19,-,-,-
